About 7,900 targets were measured; listed, in parts, are those with a hit and a random draw of the rest. About 0.6% of all pairs of compound and target were hits.
What was measured:
Test in all cases: log2 fold change, soluble protein after heating vs DMSO (PISA); higher = thermal stabilisation; K562 cells, 10 uM, 30 min; active = over 0.2 and 3.5 SD of the protein, either way, in both replicates (recomputed)
[1] = compound: CC[C@@H]1C(=O)N(C)c2cnc(Nc3ccc(C(=O)NC4CCN(C)CC4)cc3OC)nc2N1C1CCCC1
In short: (§1)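 K562 cells at 2×10^6 cells/mL were treated for 30 min with 10 μM compound, and aliquots were heated for 3 min over 48°C-58°C before pooling. Extraction used PBS with 0.5% NP-40 at 4°C, and soluble protein was the supernatant after 21,000xg for 90 min, measured by TMTpro 16plex LC-MS/MS with channel sums equalised. Thermal stability values, relative to control samples and from duplicates, are log2 fold changes.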

[2] = compound: CCn1c(C(=O)N(C2CC2)C2CC2)cc2c3c(ncn3C)c(Nc3cc(C)n(C)n3)nc21
In short: as §1

[3] = compound: CCn1cc(-c2ccnc3[nH]c(-c4cccc(CN(C)C)c4)cc23)c(-c2ccc(NC(=O)N(C)C)cc2)n1
In short: as §1

[4] = compound: CN1C2=C(C3=C1C(=O)N(N=C3)CC4=CC(=CC=C4)N)SC(=C2)S(=O)C
In short: as §1

[5] = compound: CN1CCC(CNc2ccc3ncc(-c4cccc(OC(F)(F)F)c4)n3n2)CC1
In short: as §1

saracatinib = compound: CN1CCN(CCOc2cc(OC3CCOCC3)c3c(Nc4c(Cl)ccc5c4OCO5)ncnc3c2)CC1 [saracatinib]
In short: as §1

sotrastaurin = compound: CN1CCN(c2nc(C3=C(c4c[nH]c5ccccc45)C(=O)NC3=O)c3ccccc3n2)CC1 [sotrastaurin]
In short: as §1

alvocidib = compound: CN1CC[C@H](c2c(O)cc(O)c3c(=O)cc(-c4ccccc4Cl)oc23)[C@H](O)C1 [alvocidib]
In short: as §1

Tubastatin A = compound: CN1CCc2c(c3ccccc3n2Cc2ccc(C(=O)NO)cc2)C1 [Tubastatin A]
In short: as §1

[6] = compound: CNC(=O)C1=CC=CC=C1NC2=NC(=NC=C2Cl)NC3=C(C=C(C=C3)N4CCOCC4)OC
In short: as §1

rucaparib = compound: CNCc1ccc(-c2[nH]c3cc(F)cc4c3c2CCNC4=O)cc1 [rucaparib]
In short: as §1

[7] = compound: CNc1nc(-c2ccc3c(N)n[nH]c3c2)cc(N2C[C@@H](C(=O)NC3CCCCC3)CC[C@H]2C)n1
In short: as §1

encorafenib = compound: COC(=O)N[C@@H](C)CNc1nccc(-c2cn(C(C)C)nc2-c2cc(Cl)cc(NS(C)(=O)=O)c2F)n1 [encorafenib]
In short: as §1

volasertib = compound: CC[C@@H]1C(=O)N(C)c2cnc(Nc3ccc(C(=O)N[C@H]4CC[C@H](N5CCN(CC6CC6)CC5)CC4)cc3OC)nc2N1C(C)C [volasertib]
In short: as §1

epoxomicin = compound: CC[C@H](C)[C@@H](C(=O)N[C@@H]([C@@H](C)O)C(=O)N[C@@H](CC(C)C)C(=O)[C@]1(CO1)C)NC(=O)[C@H]([C@@H](C)CC)N(C)C(=O)C [epoxomicin]
In short: as §1

[8] = compound: CN(C)CC(=O)Nc1ccc2[nH]c(=O)c3ccccc3c2c1
In short: as §1

rosiglitazone = compound: CN(CCOC1=CC=C(C=C1)C[C@H]2C(=O)NC(=O)S2)C3=CC=CC=N3 (racemic) [rosiglitazone]
In short: as §1

defactinib = compound: CNC(=O)c1ccc(Nc2ncc(C(F)(F)F)c(NCc3nccnc3N(C)S(C)(=O)=O)n2)cc1 [defactinib]
In short: as §1

[9] = compound: COC(=O)[C@H](CCSC)NC(=O)C1=C(C=C(C=C1)NC[C@H](CS)N)C2=CC=CC=C2
In short: as §1

[10] = compound: CC[C@H](C)N1C=C(C2=C(C=C(C=C21)C3=CN=C(C=C3)N4CCNCC4)C(=O)NCC5=C(C=C(NC5=O)C)C)C
In short: as §1

Measured: log2 fold change

MFSD12 isoform 3 (UniProt Q6NUT3)
inactive: [1] -0.005 | [2] 0.077 | [3] -0.006 | [4] 0.075 | [5] -0.305 | saracatinib -0.154 | sotrastaurin -0.172 | alvocidib -0.04 | Tubastatin A 0.031 | [6] 0.042 | rucaparib -0.14 | [7] -0.144 | encorafenib 0.196

MAPK11 (UniProt Q15759)
Chain of UniProt Q15759 (Q15759 whole entry, looked up): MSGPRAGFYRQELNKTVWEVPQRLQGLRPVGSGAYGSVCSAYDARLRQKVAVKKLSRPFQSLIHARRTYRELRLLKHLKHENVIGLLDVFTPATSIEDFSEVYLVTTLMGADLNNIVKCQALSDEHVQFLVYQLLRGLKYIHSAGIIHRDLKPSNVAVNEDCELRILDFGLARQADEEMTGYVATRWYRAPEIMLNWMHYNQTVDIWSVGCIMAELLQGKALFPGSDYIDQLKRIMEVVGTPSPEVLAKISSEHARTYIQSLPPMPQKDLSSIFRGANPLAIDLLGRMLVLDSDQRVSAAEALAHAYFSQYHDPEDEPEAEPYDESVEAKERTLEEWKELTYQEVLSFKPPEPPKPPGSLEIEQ
inactive: [2] -0.332 | [3] 0.025 | [5] -0.263 | Tubastatin A 0.208 | [6] 0.615

LMBR1 isoform 3 (UniProt Q8WVP7)
inactive: volasertib -0.452 | epoxomicin 0.26 | [2] -0.074 | [3] -0.456 | [8] 0.049 | rosiglitazone -0.037 | [4] 0.033 | [5] -0.314 | saracatinib 0.085 | sotrastaurin -0.004 | alvocidib -0.06 | Tubastatin A 0.079 | [6] -0.045 | defactinib -0.104 | [7] -0.009 | [9] 0.132

LRRCC1 (UniProt Q9C099)
inactive: [4] 0.281 | saracatinib 0 | Tubastatin A 0.292 | [7] 0.06

LAPTM4B (UniProt Q86VI4)
Chain of UniProt Q86VI4 (Q86VI4 whole entry, looked up): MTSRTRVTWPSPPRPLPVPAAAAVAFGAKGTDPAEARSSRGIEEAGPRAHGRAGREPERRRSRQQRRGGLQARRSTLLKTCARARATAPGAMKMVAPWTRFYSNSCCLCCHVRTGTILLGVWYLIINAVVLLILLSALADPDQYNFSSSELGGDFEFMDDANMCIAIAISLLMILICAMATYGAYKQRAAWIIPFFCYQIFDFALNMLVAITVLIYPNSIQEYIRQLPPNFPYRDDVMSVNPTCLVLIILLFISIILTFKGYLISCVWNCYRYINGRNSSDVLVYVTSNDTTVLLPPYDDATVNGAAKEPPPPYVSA
inactive: [1] 0.063 | [2] -0.12 | [3] 0.216 | rosiglitazone -0.024 | sotrastaurin -0.194 | [6] 0.007 | rucaparib 0 | encorafenib 0.009
active: [5] 0.968

IGFBP6 (UniProt P24592)
Chain of UniProt P24592 (P24592 whole entry, looked up): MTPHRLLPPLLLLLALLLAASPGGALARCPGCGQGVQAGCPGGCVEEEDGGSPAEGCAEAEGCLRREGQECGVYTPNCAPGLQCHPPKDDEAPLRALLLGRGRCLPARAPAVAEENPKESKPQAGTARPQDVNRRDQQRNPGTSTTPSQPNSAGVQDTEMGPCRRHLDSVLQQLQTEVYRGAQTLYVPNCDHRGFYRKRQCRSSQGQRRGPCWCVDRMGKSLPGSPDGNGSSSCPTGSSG
inactive: [8] -0.186 | [4] 0.107 | saracatinib 0.011 | alvocidib 0.136 | defactinib 0.144 | [7] -0.094 | [9] 0.055

IKZF1 isoform 2 (UniProt Q13422)
Chain of UniProt Q13422 (Q13422 whole entry, looked up): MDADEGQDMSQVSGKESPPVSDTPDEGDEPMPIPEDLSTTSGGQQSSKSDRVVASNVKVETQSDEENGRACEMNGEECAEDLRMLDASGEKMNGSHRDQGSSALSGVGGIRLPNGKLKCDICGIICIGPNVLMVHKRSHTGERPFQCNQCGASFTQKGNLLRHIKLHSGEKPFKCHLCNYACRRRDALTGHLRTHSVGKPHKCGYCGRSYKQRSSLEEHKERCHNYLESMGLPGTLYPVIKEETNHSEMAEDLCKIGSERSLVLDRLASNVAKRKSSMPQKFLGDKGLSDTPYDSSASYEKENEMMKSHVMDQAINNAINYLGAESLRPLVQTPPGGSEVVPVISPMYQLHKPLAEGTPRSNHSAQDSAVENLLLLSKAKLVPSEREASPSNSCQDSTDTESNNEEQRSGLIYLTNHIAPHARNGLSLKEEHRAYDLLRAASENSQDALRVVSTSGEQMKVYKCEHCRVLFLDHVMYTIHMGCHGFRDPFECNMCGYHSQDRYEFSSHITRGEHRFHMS
inactive: [10] -0.011 | [2] -0.034 | [8] -0.043 | rosiglitazone 0.078 | sotrastaurin 0.049 | alvocidib -0.101 | Tubastatin A -0.123 | [6] 0.05 | defactinib -0.106 | [9] -0.02

MAP4K5 (UniProt Q9Y4K4)
Chain of UniProt Q9Y4K4 (Q9Y4K4 whole entry, looked up): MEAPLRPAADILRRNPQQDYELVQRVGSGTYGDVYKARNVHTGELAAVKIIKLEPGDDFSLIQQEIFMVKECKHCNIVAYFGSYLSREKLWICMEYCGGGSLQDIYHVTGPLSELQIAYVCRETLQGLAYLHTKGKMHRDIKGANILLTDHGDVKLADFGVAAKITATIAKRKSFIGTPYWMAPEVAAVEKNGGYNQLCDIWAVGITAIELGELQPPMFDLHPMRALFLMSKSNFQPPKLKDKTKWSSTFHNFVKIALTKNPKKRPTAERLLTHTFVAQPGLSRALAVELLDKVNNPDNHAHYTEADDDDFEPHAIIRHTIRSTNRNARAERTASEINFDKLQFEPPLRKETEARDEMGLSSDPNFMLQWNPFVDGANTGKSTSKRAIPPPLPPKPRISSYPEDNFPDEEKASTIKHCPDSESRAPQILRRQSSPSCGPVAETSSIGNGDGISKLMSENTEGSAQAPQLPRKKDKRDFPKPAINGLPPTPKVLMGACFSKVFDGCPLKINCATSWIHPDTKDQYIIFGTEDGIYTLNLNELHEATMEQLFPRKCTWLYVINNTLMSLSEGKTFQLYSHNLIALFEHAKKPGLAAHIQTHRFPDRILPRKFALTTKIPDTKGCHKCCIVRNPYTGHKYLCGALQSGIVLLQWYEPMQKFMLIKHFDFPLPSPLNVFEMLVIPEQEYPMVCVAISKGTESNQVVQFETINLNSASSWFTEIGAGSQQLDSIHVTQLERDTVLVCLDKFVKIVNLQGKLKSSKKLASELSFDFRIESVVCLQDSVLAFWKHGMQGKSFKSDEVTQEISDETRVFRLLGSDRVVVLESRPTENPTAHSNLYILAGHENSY
inactive: volasertib -0.135 | [10] -0.004 | epoxomicin -0.014 | [2] -0.084 | [3] -0.126 | [8] -0.026 | rosiglitazone -0.005 | [5] 0.051 | alvocidib 0.072 | Tubastatin A 0.113 | [6] -0.02 | defactinib -0.02 | rucaparib -0.08 | encorafenib 0.082 | [9] -0.041

ITM2C (UniProt Q9NQX7)
Chain of UniProt Q9NQX7 (Q9NQX7 whole entry, looked up): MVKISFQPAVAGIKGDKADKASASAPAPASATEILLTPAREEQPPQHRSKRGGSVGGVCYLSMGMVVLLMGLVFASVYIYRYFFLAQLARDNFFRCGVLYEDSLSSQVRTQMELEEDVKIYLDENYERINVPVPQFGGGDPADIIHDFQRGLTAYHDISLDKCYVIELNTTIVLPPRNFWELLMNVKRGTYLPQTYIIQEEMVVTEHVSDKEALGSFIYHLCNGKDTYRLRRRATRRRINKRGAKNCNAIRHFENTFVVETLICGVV
inactive: volasertib -0.312 | [10] 0.049 | epoxomicin -0.149 | [2] -0.096 | [3] -0.104 | [8] -0.046 | rosiglitazone 0.069 | [4] 0.125 | [5] 0.218 | saracatinib -0.007 | sotrastaurin -0.072 | alvocidib 0.034 | [6] 0 | defactinib 0.039 | [7] -0.003 | [9] -0.045

LUZP1 (UniProt Q86V48)
inactive: volasertib -0.021 | [10] -0.026 | epoxomicin -0.22 | [2] 0.09 | [3] 0.026 | [8] 0.035 | rosiglitazone 0.026 | [4] 0.026 | [5] -0.039 | saracatinib 0.075 | sotrastaurin -0.088 | alvocidib 0.229 | Tubastatin A 0.13 | [6] -0.022 | defactinib -0.498 | [7] 0.002 | [9] -0.209

MED29 (UniProt Q9NX70)
inactive: volasertib -0.115 | [10] 0.055 | [2] -0.044 | [4] -0.056 | saracatinib -0.033 | [6] 0.004 | [7] 0.001

LSR isoform 3 (UniProt Q86X29)
inactive: volasertib -0.096 | [4] 0.047 | saracatinib -0.207 | sotrastaurin 0.176 | alvocidib 0.088 | Tubastatin A 0.084 | [7] 0.114

MAML1 (UniProt Q92585)
Chain of UniProt Q92585 (Q92585 whole entry, looked up): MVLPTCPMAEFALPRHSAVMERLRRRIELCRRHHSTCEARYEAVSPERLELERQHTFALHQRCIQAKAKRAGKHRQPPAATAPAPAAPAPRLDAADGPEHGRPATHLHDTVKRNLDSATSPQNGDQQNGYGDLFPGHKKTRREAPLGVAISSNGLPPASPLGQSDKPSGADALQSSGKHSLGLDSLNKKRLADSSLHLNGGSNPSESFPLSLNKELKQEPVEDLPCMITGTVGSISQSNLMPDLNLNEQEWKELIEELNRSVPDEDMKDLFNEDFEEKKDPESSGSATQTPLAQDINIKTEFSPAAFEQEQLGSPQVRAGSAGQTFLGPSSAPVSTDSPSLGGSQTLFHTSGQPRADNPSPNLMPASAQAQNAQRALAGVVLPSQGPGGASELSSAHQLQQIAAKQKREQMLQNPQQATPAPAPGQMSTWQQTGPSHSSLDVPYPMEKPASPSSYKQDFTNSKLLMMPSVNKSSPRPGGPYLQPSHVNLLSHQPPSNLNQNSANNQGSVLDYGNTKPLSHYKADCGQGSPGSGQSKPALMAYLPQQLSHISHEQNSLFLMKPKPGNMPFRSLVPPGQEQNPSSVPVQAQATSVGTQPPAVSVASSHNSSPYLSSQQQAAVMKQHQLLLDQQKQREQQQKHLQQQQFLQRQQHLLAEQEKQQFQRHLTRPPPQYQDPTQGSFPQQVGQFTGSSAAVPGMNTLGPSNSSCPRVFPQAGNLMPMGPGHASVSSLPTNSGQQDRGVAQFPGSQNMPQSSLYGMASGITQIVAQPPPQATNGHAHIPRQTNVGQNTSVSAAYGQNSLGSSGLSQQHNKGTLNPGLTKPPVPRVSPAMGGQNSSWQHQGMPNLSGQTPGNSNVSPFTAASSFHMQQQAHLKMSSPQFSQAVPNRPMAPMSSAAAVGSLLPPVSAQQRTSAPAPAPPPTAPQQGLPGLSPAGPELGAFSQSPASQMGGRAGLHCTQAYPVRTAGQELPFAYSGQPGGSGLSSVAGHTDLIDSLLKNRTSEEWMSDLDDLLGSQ
inactive: epoxomicin 0.059 | [2] -0.092 | [8] -0.055 | sotrastaurin -0.051 | alvocidib 0.062 | defactinib -0.179 | [9] -0.327
active: [6] 0.644

KMT5A (UniProt Q9NQR1)
Chain of UniProt Q9NQR1 (Q9NQR1 whole entry, looked up): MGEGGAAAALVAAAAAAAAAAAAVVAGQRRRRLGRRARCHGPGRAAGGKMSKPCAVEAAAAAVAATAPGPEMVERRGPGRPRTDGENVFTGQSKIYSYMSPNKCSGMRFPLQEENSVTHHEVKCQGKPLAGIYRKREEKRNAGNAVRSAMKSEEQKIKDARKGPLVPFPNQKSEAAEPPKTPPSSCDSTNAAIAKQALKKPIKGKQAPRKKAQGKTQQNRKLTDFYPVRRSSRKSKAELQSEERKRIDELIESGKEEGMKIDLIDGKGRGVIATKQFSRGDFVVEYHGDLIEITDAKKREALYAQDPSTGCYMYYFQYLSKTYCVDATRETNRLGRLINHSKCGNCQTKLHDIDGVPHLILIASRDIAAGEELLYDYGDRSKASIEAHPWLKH
inactive: [3] 0.091 | [5] -0.2 | sotrastaurin -0.18

MED7 (UniProt O43513)
Chain of UniProt O43513 (O43513 whole entry, looked up): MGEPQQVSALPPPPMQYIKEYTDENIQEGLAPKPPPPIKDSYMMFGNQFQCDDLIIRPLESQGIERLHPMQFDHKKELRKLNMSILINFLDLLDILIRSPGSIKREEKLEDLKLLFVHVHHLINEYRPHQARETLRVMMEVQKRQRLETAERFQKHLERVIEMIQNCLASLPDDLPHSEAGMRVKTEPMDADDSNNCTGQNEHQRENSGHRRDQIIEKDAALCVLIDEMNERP
inactive: volasertib 0.139 | [10] -0.287 | epoxomicin 0.127 | [2] 0.015 | [8] 0.021 | rosiglitazone -0.059 | [4] -0.172 | saracatinib -0.026 | sotrastaurin 0.151 | alvocidib -0.072 | Tubastatin A -0.145 | [6] -0.056 | defactinib -0.015 | [7] -0.006 | [9] 0.012

MAGED1 isoform 2 (UniProt Q9Y5V3)
Chain of UniProt Q9Y5V3 (Q9Y5V3 whole entry, looked up): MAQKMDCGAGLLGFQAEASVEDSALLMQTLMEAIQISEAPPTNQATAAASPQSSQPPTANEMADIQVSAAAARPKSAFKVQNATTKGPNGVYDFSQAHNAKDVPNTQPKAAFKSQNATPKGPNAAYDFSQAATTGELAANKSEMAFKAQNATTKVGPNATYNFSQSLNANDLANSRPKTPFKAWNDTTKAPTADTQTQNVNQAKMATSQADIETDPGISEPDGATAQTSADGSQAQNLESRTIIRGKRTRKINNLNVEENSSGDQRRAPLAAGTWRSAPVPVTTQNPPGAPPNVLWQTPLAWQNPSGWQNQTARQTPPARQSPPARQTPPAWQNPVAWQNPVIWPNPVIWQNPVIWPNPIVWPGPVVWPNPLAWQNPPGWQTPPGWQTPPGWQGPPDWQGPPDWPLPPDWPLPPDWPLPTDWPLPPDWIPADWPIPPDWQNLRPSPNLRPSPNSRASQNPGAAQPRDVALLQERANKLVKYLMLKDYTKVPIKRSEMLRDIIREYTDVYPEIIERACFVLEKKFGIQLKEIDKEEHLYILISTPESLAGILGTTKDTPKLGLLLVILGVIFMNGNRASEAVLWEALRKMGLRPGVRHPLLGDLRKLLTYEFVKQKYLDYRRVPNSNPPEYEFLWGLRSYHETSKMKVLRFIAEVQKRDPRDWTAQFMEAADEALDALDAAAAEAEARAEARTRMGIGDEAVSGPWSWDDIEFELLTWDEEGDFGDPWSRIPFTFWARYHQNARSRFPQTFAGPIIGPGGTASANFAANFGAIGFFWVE
inactive: volasertib -0.306 | [10] -0.01 | epoxomicin -0.053 | [2] 0.01 | [8] 0.012 | [4] 0.399 | saracatinib -0.073 | sotrastaurin -0.196 | alvocidib 0.002 | [6] 0.015 | defactinib 0.036 | [7] 0.117 | [9] 0.197

KIF21A (UniProt H0YI78)
inactive: [2] -0.05 | [6] -0.012

— the supplement of paper PMC10849652
